Laboratory results from PubChem BioAssay (NCATS).
Results filed as inconclusive are left out. Activity calls are given as the source filed them. Calls come from the whole dose curve; as a rule, active = well fitted inhibition curve with a large enough effect; inconclusive = small, poorly fitted or top-dose-only effect; inactive = flat fitted curve, though single readings scatter.

System: CRL-7250
Test: qHTS assay to identify novel small-molecules to repurpose for Merkel cell carcinoma treatment (AID 1296009); note: nearly all actives have a fitted effect of over 60% in size
Conditions: MCC and control cell lines, CellTiter-Glo viability, 72 h; at 44.8 µM (top of the series) unless noted
How it was run: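 Dose-response viability screen; 72 hr exposure at 37 degree celsius; CellTiter-Glo added, 10 min room temperature, luminescence read; RLUs scaled between no-cell and DMSO wells.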

Structure (SMILES) | outcome
CCn1cc(C(=O)O)c(=O)c2cc(F)c(N3CCN(C)CC3)cc21 | inactive [at 17.4 µM]
CC(C)NCCCC1(C(N)=O)c2ccccc2-c2ccccc21 | inactive
OC(CCN1CCCCC1)(c1ccccc1)C1CC2C=CC1C2 (stereo not given) | inactive
CC(C)C(=O)OCc1cccc(OC(=O)[C@@H]2N3C(=O)[C@@H](NC(=O)Cc4ccccc4)[C@H]3SC2(C)C)c1 | inactive
CC(C)(C)c1ccc(C(O)CCCN2CCC(C(O)(c3ccccc3)c3ccccc3)CC2)cc1 (stereo not given) | inactive
CC(C)(C)c1ccc(C(=O)CCCCl)cc1 | inactive
CC(=O)NC(Cc1ccccc1)C(=O)O (stereo not given) | inactive [at 92 µM]
Nc1nc2ncc(CNc3ccc(C(=O)N[C@@H](CCC(=O)O)C(=O)O)cc3)nc2c(=O)[nH]1 | inactive
CC1(C)OC[C@@H](COC(=O)CCc2ccc(OC[C@@H](O)CNCCNC(=O)N3CCOCC3)cc2)O1 | inactive
O=C(OCC(O)CO)c1ccccc1Nc1ccnc2cc(Cl)ccc12 (stereo not given) | inactive
CC(=O)OCC(=O)[C@@]1(O)CCC2C3CCC4=CC(=O)CC[C@]4(C)C3[C@@H](O)C[C@@]21C (stereo not given in full) | inactive
COc1cc([C@H]2Oc3cc([C@H]4Oc5cc(O)cc(O)c5C(=O)[C@@H]4O)ccc3O[C@@H]2CO)ccc1O | inactive
Cn1cc(C(=O)[C@@H]2CCc3nc[nH]c3C2)c2ccccc21 | inactive
O=C(O)Cn1c(C(=O)Nc2nc(-c3ccccc3Cl)cs2)cc2ccccc21 | inactive
CCOC(=O)C1=C[C@]2(CC)CCCN3CCc4c(n1c1ccccc41)[C@@H]32 | inactive
